Records with an inconclusive call do not appear. Where a call stands in place of a potency, no number is given. Values without a mark were called inactive. Active and inactive are the calls of the source. Unless noted, calls come from the whole dose curve.
Tests used:
[1] = qHTS assay to identify small molecule antagonists of the peroxisome proliferator-activated receptor delta (PPARd) signaling pathway - cell viability counter screen (AID 743213; active = well fitted curve in the direction sought with a large enough effect in the repeat runs; an effect the other way counts as inactive or inconclusive; note: nearly all actives have a fitted effect of over 50% in size)
Outline: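 PPARd-bla HEK293H cells were treated with compounds plus agonist L165041 (300 nM final) for 17 h at 37 C. Viability was then read in the same wells by CellTiter-Glo luminescence after 30 min at room temperature.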

[2] = biological target: Peroxisome proliferator-activated receptor delta (Homo sapiens) (UniProt Q03181); assay: qHTS assay to identify small molecule antagonists of the peroxisome proliferator-activated receptor delta (PPARd) signaling pathway (AID 743215; active = well fitted inhibition curve with a large enough effect in the signal ratio in the repeat runs, not every such curve was filed as active; the % refers to the signal ratio;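 note: cells stimulated with agonist L165041 at 300 nM final during compound exposure; series mostly up to about 62 µM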)
Peroxisome proliferator-activated receptor delta (Homo sapiens), sequence (Q03181 whole entry, looked up): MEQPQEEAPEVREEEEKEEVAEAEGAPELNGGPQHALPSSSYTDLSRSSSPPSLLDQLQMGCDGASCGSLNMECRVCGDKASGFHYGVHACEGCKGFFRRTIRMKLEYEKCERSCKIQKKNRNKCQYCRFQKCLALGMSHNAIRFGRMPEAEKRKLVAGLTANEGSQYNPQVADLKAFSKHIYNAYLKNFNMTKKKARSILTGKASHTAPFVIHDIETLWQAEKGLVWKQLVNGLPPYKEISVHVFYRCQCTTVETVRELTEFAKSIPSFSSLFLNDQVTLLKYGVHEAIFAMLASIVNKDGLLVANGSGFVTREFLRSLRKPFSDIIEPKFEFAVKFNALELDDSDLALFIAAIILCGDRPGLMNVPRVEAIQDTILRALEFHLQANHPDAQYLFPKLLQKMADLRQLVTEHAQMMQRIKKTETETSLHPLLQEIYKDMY
Outline: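 Read-out is beta-lactamase FRET fluorescence, measured 2 h after substrate addition at room temperature. Beforehand, UAS-bla HEK293H cells carrying the PPARd reporter were exposed to compounds with L165041 at 300 nM final for 17 h at 37 C.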

[3] = biological target: Bile acid receptor (Homo sapiens) (UniProt Q96RI1); assay: qHTS assay to identify small molecule antagonists of the farnesoid-X-receptor (FXR) signaling pathway (AID 743217; active = well fitted inhibition curve with a large enough effect in the signal ratio in the repeat runs, not every such curve was filed as active; the % refers to the signal ratio)
Bile acid receptor (Homo sapiens), sequence (Q96RI1 whole entry, looked up): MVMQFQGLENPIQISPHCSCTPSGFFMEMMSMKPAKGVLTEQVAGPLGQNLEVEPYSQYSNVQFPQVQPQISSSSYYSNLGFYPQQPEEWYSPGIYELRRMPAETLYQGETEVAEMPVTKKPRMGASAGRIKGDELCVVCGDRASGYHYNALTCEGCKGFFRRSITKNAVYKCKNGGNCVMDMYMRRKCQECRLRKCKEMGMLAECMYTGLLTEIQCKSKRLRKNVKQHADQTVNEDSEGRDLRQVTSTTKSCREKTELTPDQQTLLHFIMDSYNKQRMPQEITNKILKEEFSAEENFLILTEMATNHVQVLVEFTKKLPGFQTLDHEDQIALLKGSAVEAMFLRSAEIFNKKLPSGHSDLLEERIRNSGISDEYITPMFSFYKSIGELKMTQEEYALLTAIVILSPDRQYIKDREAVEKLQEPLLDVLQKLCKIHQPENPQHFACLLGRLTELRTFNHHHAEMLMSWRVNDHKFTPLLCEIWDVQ
Outline: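 HEK 293T FXR-UAS-bla, 5000 cells/well; compound + CDCA 50 uM final; 16 h, 37 °C; B/G FRET substrate 2 h RT; fluorescence.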

[4] = qHTS assay to identify small molecule agonists of the farnesoid-X-receptor (FXR) signaling pathway - cell viability counter screen (AID 743218; active = well fitted curve in the direction sought with a large enough effect in the repeat runs; an effect the other way counts as inactive or inconclusive; note: nearly all actives have a fitted effect of over 45% in size)
Outline: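 HEK 293T FXR-bla cells; 5 h pre-incubation, 16 h compound exposure at 37 C; LiveBLAzer substrate 2 h RT, then CellTiter-Glo 30 min RT, luminescence.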

[5] = biological target: Bile acid receptor (Homo sapiens) (UniProt Q96RI1); assay: qHTS assay to identify small molecule agonists of the farnesoid-X-receptor (FXR) signaling pathway (AID 743220; active = well fitted activation curve with a large enough effect in the signal ratio in the repeat runs, not every such curve was filed as active; the % refers to the signal ratio)
Outline: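 Beta-lactamase reporter under UAS control in GeneBLAzer FXR HEK 293T cells (5000/well) measured with LiveBLAzer FRET substrate after 2 h at room temperature. Compound exposure lasted 16 h at 37C.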

[6] = biological target: Vitamin D3 receptor (Homo sapiens) (UniProt P11473); assay: qHTS assay to identify small molecule agonists of the vitamin D receptor (VDR) signaling pathway (AID 743222)
Vitamin D3 receptor (Homo sapiens), sequence (P11473 whole entry, looked up): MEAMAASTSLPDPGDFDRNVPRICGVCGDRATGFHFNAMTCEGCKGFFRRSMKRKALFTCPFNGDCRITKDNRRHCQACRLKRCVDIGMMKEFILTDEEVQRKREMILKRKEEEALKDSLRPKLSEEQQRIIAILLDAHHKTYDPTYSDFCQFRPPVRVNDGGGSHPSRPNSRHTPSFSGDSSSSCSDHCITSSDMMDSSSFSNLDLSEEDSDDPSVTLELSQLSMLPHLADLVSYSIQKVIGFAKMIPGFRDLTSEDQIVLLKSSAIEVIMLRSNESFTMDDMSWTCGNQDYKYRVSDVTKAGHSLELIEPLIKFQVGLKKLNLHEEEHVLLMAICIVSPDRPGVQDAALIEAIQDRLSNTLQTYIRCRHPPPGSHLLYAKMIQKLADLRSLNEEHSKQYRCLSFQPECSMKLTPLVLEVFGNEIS
Outline: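 VDR-bla cells, 2,000/well; 4 h preincubation 37C; cpd (DMSO) 16 h; LiveBLAzer B/G substrate 2 h RT; fluorescence intensity read.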

[7] = qHTS assay to identify small molecule agonists of the vitamin D receptor (VDR) signaling pathway - cell viability counter screen (AID 743224; active = well fitted curve in the direction sought with a large enough effect in the repeat runs; an effect the other way counts as inactive or inconclusive; note: series mostly up to about 63 µM; nearly all actives have a fitted effect of over 50% in size)
Outline: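 Luminescence from CellTiter-Glo, read after 30 min at room temperature, reports viability of VDR-bla cells treated with compounds for 16 h at 37C in the wells used for the beta-lactamase FRET read.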

[8] = qHTS assay to identify small molecule antagonists of the vitamin D receptor (VDR) signaling pathway - cell viability counter screen (AID 743225; active = well fitted curve in the direction sought with a large enough effect in the repeat runs; an effect the other way counts as inactive or inconclusive; note: nearly all actives have a fitted effect of over 50% in size)
Outline: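 VDR-bla HEK 293T cells, 4 h pre-incubation at 37C, then compound plus 1-alpha,25-dihydroxyvitamin D3 (3 nM final) for 16 h. After the beta-lactamase FRET read, CellTiter-Glo was added to the same wells; luminescence after 30 min at room temperature.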

[9] = qHTS assay to identify small molecule agonists of the NFkB signaling pathway (AID 1159509; active = well fitted curve in the direction sought with a large enough effect in the signal ratio in the repeat runs, not every such curve was filed as active; the % refers to the signal ratio; note: series mostly up to about 61 µM)
Outline: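 After overnight attachment, reporter cells received test compounds, DMSO or positive controls and were incubated 5 hr at 37 C. FRET substrate was then added for 1.5 hr at room temperature before dual-emission fluorescence reading.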

[10] = qHTS assay to identify small molecule agonists of the NFkB signaling pathway - cell viability counter screen (AID 1159515); note: series mostly up to about 61 µM; nearly all actives have a fitted effect of over 55% in size
Outline: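 Luminescence from CellTiter-Glo (30 min, room temperature) gives viability, measured in the same wells as the beta-lactamase reporter read. Cells were NFkB-bla ME-180, 2,000 per well, treated 5 hr with compounds.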

[11] = qHTS assay to identify small molecule agonists of the endoplasmic reticulum stress response signaling pathway (AID 1159516; active = well fitted activation curve with a large enough effect in the signal ratio in the repeat runs, not every such curve was filed as active; the % refers to the signal ratio)
Outline: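 Read-out is beta-lactamase cleavage of a FRET substrate (405 nm excitation; 460 and 530 nm emissions) in ESRE-bla HeLa cells after a 5 hr compound exposure at 37 C. Substrate incubation ran 2 hr at room temperature.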

[12] = qHTS assay to identify small molecule agonists of the endoplasmic reticulum stress response signaling pathway - cell viability counter screen (AID 1159517);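 note: HeLa cells carrying an ER stress response element beta-lactamase reporter; series mostly up to about 61 µM; nearly all actives have a fitted effect of over 50% in size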
Outline: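 Luminescence readout: CellTiter-Glo, 30 min RT, same wells as the ESRE-bla reporter read. HeLa ESRE-bla, 1,500 cells/well, o/n 37 C; cpd 5 hr 37 C/5% CO2.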

[13] = qHTS assay to identify small molecule antagonists of the retinoid-related orphan receptor gamma (ROR-gamma) signaling pathway - cell viability counter screen (AID 1159520; active = well fitted curve in the direction sought with a large enough effect in the repeat runs; an effect the other way counts as inactive or inconclusive; note: nearly all actives have a fitted effect of over 50% in size)
Outline: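 Tet-on ROR gamma CHO cells (1,000/well) were plated 4 hr, given compounds in DMSO for 2 hr at 37 C, then induced with 1 uM final doxycycline for 16 hr. Viability was read as ATP by CellTiter-Glo luminescence after 30 min.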

[14] = biological target: Nuclear receptor ROR-gamma (Homo sapiens) (UniProt P51449); assay: qHTS assay to identify small molecule antagonists of the retinoid-related orphan receptor gamma (ROR-gamma) signaling pathway (AID 1159521; active = well fitted curve in the direction sought with a large enough effect in the repeat runs; an effect the other way counts as inactive or inconclusive)
Outline: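 Tet-on RORγ CHO cells carrying a ROR response element–luciferase reporter were pretreated with compounds for 2 h, then induced with 1 uM (final) doxycycline hyclate for 16 h at 37 C. Antagonism was read as decreased ONE-Glo luminescence.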

[15] = qHTS assay to identify small molecule agonists of the AP-1 signaling pathway - cell viability counter screen (AID 1159525); note: nearly all actives have a fitted effect of over 55% in size
Outline: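 ME-180 AP-1-bla, 2500 cells/well, Opti-MEM + 0.5% dialyzed FBS; overnight 37 °C; cpd 15-pt titration, 5 h 37 °C; CellTiter-Glo 30 min RT; luminescence read; normalised to TOAB and DMSO controls.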

[16] = qHTS assay to identify small molecule agonists of the AP-1 signaling pathway (AID 1159526)
[17] = biological target: Retinoic acid receptor RXR-alpha (Homo sapiens) (UniProt P19793); assay: qHTS assay to identify small molecule agonists of the RXR signaling pathway (AID 1159527); note: nearly all actives have a fitted effect of over 35% in size; note: potency is the fitted concentration of half-maximal effect
Retinoic acid receptor RXR-alpha (Homo sapiens), sequence (P19793 whole entry, looked up): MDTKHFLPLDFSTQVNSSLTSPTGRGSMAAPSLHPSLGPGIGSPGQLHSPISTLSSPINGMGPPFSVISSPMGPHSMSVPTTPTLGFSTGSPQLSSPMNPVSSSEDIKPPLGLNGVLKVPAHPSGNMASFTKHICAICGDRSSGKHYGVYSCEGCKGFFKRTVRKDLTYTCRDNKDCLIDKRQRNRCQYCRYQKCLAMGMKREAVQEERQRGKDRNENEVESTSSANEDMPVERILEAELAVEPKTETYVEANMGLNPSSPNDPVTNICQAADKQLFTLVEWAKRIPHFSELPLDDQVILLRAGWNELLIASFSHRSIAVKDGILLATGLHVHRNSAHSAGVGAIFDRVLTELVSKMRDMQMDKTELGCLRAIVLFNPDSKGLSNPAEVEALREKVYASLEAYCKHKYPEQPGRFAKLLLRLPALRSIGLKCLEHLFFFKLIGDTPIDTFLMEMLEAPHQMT
Outline: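 GeneBLAzer RXR-alpha-UAS-bla HEK 293T cells in medium with 2% charcoal-stripped FBS, pre-incubated 5 hr at 37 C, then exposed to compounds 16 hr. Beta-lactamase reporter read by FRET substrate, 2 hr room temperature, 460/530 nm emission.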

[18] = qHTS assay to identify small molecule antagonists of the farnesoid-X-receptor (FXR) signaling pathway - cell viability counter screen (AID 743221; active = well fitted cell-killing curve with a large enough effect in the repeat runs, not every such curve was filed as active; note: nearly all actives have a fitted effect of over 50% in size)
Outline: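 FXR-UAS-bla HEK 293T cells were treated with test compounds plus chenodeoxycholic acid (50 uM final) for 16 h at 37 C. Cell viability in the same wells was then read as CellTiter-Glo luminescence after 30 min at room temperature.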

[19] = biological target: Vitamin D3 receptor (Homo sapiens) (UniProt P11473); assay: qHTS assay to identify small molecule antagonists of the vitamin D receptor (VDR) signaling pathway (AID 743223; active = well fitted inhibition curve with a large enough effect in the signal ratio in the repeat runs, not every such curve was filed as active; the % refers to the signal ratio)
Outline: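 VDR-bla cells were plated, incubated 4 h at 37C, then given compound and 1alpha,25-dihydroxyvitamin D3 (3 nM final). After 16 h at 37C, LiveBLAzer B/G FRET substrate was added for 2 h at room temperature and fluorescence read.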

SMILES | Potency [1] | Potency [2] | outcome [3] | Potency [4] | outcome [5] | outcome [6] | Potency [7] | Potency [8] | outcome [9] | outcome [10] | outcome [11] | Potency [12] | Potency [13] | Potency [14] | Potency [15] | outcome [16] | Potency [17] | Potency [18] | outcome [19]
ClCOCCl | inactive | inactive | inactive | inactive | inactive | inactive | inactive | inactive | inactive | inactive | inactive | inactive | inactive | inactive | inactive | inactive | inactive |  | 
O=P(O)(O)c1ccccc1 | inactive |  |  | inactive |  | inactive | inactive | inactive | inactive | inactive | inactive | inactive | inactive | inactive | inactive | inactive | inactive | inactive | inactive
C=C1C[C@@H]2[C@H](CC[C@]3(C)C(=O)CC[C@@H]23)[C@@]2(C)C=CC(=O)C=C12 | inactive |  | inactive | inactive |  | inactive | inactive | inactive | inactive | inactive | inactive | inactive | inactive | inactive | inactive | inactive | inactive | inactive | 
O=C1CC(=O)NC(=O)N1 | inactive | inactive | inactive | inactive | inactive | inactive | inactive | inactive | inactive | inactive | inactive | inactive | inactive | inactive | inactive | inactive | inactive | inactive | inactive
O=C(Cl)CCl | inactive | inactive | inactive | inactive | inactive | inactive | inactive | inactive | inactive | inactive | inactive | inactive | inactive | inactive | inactive | inactive | inactive | inactive | 
N#CN=C1SCCN1Cc1ccc(Cl)nc1 | inactive | inactive |  | inactive |  |  | inactive | inactive | inactive | inactive | inactive | inactive | inactive | inactive | inactive | inactive | 38.9 µM (active) | inactive | 
CCOC(=O)C(SP(=S)(OC)OC)c1ccccc1 (stereo not given) | inactive |  | inactive |  | inactive | inactive | inactive | inactive | inactive | inactive | inactive | inactive | inactive | inactive | inactive | inactive | inactive | inactive | inactive
CC(C)(N)Cc1ccccc1Cl | inactive | inactive | inactive | inactive | inactive |  | inactive |  | inactive | inactive | inactive | inactive | inactive | inactive | inactive | inactive | inactive | inactive | inactive
BrCc1ccc(Br)cc1 | inactive | inactive | inactive | inactive | inactive | inactive | inactive | inactive | inactive | inactive | inactive | inactive | inactive | inactive | inactive | inactive | inactive | inactive | inactive
CNC(=O)O/N=C(/CSC)C(C)(C)C | inactive |  |  | inactive |  | inactive | inactive | inactive | inactive | inactive | inactive | inactive | inactive | inactive | inactive | inactive | inactive | inactive | inactive
COc1ccccc1OC | inactive | inactive |  | inactive |  | inactive | inactive | inactive | inactive | inactive | inactive | inactive | inactive | inactive | inactive | inactive | inactive | inactive | 
O=CCCl | inactive |  |  | inactive |  | inactive | inactive |  | inactive | inactive | inactive | inactive | inactive | inactive | inactive | inactive | inactive | inactive | inactive
CCOP(=S)(OCC)SCCl | inactive |  | inactive | inactive | inactive | inactive | inactive | inactive | inactive | inactive | inactive | inactive | inactive | inactive | inactive | inactive | inactive | inactive | 
C=CCc1cc(OC)c2c(c1)OCO2 | inactive | inactive |  | inactive |  | inactive | inactive | inactive | inactive | inactive | inactive | inactive | inactive | inactive | inactive | inactive | inactive | inactive | inactive

From PubChem BioAssay (Tox21)
